PubChem BioAssay (NCI)
The panel holds about 83,000 compounds, 20% with a hit somewhere; the sample as a whole holds those more often.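 Treatment: one concentration, 48 hours, 96-well format. Scoring: percent growth, with anything below 10 considered active.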 The source made the active and inactive calls.

How the values were obtained:
Assay in all cases: NCI-60 one-dose screen, 48 h (100 = growth as untreated, 0 = no growth, -100 = all killed)
[1] = system: SK-MEL-2 melanoma; conditions: 10 µM unless noted
[2] = system: EKVX NSCLC; conditions: 10 µM unless noted
[3] = system: SN12C renal; conditions: 10 µM unless noted
[4] = system: UO-31 renal; conditions: 10 µM unless noted
[5] = system: TK-10 renal; conditions: 10 µM unless noted
[6] = system: ACHN renal; conditions: 10 µM unless noted
[7] = system: CAKI-1 renal; conditions: 10 µM unless noted
[8] = system: A498 renal; conditions: 10 µM unless noted
[9] = system: CCRF-CEM leukemia; conditions: 10 µM unless noted
[10] = system: MOLT-4 leukemia; conditions: 10 µM unless noted
[11] = system: SR leukemia; conditions: 10 µM unless noted
[12] = system: RPMI-8226 leukemia; conditions: 10 µM unless noted
[13] = system: OVCAR-8 ovarian; conditions: 10 µM unless noted
[14] = system: OVCAR-5 ovarian; conditions: 10 µM unless noted
[15] = system: OVCAR-4 ovarian; conditions: 10 µM
[16] = system: OVCAR-3 ovarian; conditions: 10 µM unless noted
[17] = system: HS 578T breast; conditions: 10 µM unless noted
[18] = system: NCI/ADR-RES ovarian; conditions: 10 µM unless noted
[19] = system: IGROV1 ovarian; conditions: 10 µM unless noted
[20] = system: SK-OV-3 ovarian; conditions: 10 µM unless noted

Measured: growth

Cn1cc(-c2nnc(-c3cn(C)c4ncc(Br)cc34)o2)c2ccccc21
inactive: [1] 99.1% | [2] 74.1% | [3] 88.2% | [4] 61.4% | [5] 114% | [6] 81.4% | [7] 45% | [8] 86.4% | [9] 102% | [10] 93.6% | [11] 52.7% | [12] 88.5% | [13] 93.4% | [14] 93.4% | [15] 90.3% | [16] 88.2% | [17] 89.6% | [18] 68.9%

COc1cc2c(O)n(CCCN3CCOCC3)c3c4cnc5cccc(c(=O)c3c2cc1OC)c54
inactive: [1] 45.6% | [2] 63.5% | [3] 14.1% | [4] 30.2% | [5] 73.7% | [6] 12.2% | [7] 30% | [8] 56.1% | [9] 15.1% | [10] 11.8% | [11] 20.5% | [12] 14.8% | [13] 39.9% | [14] 69% | [15] 48% | [19] 60.3% | [16] 62.9% | [17] 81.2% | [18] 74.5%

O=C(Nc1ccccc1)Nc1ccc(C(=O)/C=C/c2ccc(N3CCCC3)cc2)cc1
inactive: [1] 17.9% | [2] 74.2% | [3] 66.5% | [4] 67.7% | [5] 102% | [6] 83.6% | [7] 61.7% | [8] 45.9% | [9] 72.6% | [10] 67.5% | [11] 98.9% | [12] 78.3% | [13] 81.7% | [14] 83.2% | [20] 66.1% | [19] 92.1% | [16] 43% | [17] 38.2% | [18] 28.6%

CCCN1CC(c2ccc(OC)c(OC)c2)=C(c2cn(C(=O)OCC)c3ccccc23)C1=O
active: [8] -11.4% | [16] 2%
inactive: [1] 53.3% | [2] 55.6% | [3] 53% | [4] 39.4% | [5] 89.6% | [6] 37% | [7] 25.8% | [9] 78.8% | [10] 38.7% | [11] 25.3% | [12] 63.8% | [13] 71.5% | [14] 83.1% | [15] 62.3% | [19] 40.2% | [17] 48.1% | [18] 29.5%

Cc1ccc(-c2cn(C/C=C3\C=CN(S(=O)(=O)c4ccccc4)CC3)nn2)cc1
inactive: [1] 101% | [2] 101% | [3] 91.9% | [4] 72.6% | [5] 115% | [6] 95.8% | [7] 76.5% | [8] 94.3% | [10] 106% | [11] 108% | [12] 102% | [13] 100% | [14] 120% | [15] 74.2% | [19] 104% | [16] 108% | [17] 97.2% | [18] 99.6%
active: [9] 3.1%

CCN1CCN(CC(=O)Nc2nc3ccc(NCc4ccc(Cl)cc4)cc3s2)CC1
inactive: [1] 86.4% | [2] 86.3% | [3] 68.4% | [4] 59.6% | [5] 96.8% | [6] 83.3% | [7] 68.3% | [8] 58.4% | [9] 50% | [10] 54.4% | [11] 15.8% | [12] 39.6% | [13] 78% | [14] 74.6% | [15] 80.4% | [19] 70.9% | [16] 62.1% | [17] 70.5% | [18] 82.6%

Cn1cc(-c2nnc(-c3cn(C)c4ncccc34)s2)c2ccccc21
inactive: [1] 79.8% | [2] 70.7% | [3] 50.3% | [4] 39% | [5] 79.9% | [6] 86.6% | [7] 47% | [8] 31% | [9] 38.3% | [10] 47.9% | [11] 26.5% | [12] 43.9% | [13] 90.9% | [14] 90% | [15] 81% | [19] 70.2% | [16] 40.1% | [17] 83.7% | [18] 48%
